Measurements: the supplement of paper PMC10849652
About 7,900 targets were measured; listed, in parts, are those with a hit and a random draw of the rest. About 0.6% of all pairs of compound and target were hits.

The targets below were run with c1cn2cc(-c3ccc4cn[nH]c4c3)nc(Nc3ccc(N4CCOCC4)cc3)c2n1 [entospletinib] (assay: log2 fold change, soluble protein after heating vs DMSO (PISA); higher = thermal stabilisation; K562 cells, 10 uM, 30 min; active = over 0.2 and 3.5 SD of the protein, either way, in both replicates (recomputed)).
How it was run: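 Aliquots of K562 cells (2×10^6 cells/mL) treated with 10 μM compound for 30 min were heated for 3 min over 48°C-58°C. After pooling and extraction in PBS with 0.5% NP-40 at 4°C, soluble protein from a 21,000xg, 90 min spin was quantified by TMTpro 16plex LC-MS/MS with channel sums equalised. Thermal stability is expressed against control samples, from duplicates, as a log2 fold change.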

Sequence of UniProt Q9BVC4 (Q9BVC4 whole entry, looked up): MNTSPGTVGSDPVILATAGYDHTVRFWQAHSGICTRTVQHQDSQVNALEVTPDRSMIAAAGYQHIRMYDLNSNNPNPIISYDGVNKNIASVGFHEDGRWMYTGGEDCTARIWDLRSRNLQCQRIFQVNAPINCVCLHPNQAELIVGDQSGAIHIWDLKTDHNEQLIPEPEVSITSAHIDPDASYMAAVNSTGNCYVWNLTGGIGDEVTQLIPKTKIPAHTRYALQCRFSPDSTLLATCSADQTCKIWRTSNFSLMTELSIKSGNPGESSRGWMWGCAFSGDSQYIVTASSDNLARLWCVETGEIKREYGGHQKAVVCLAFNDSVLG
Sequence of UniProt Q9BZQ8 (Q9BZQ8 whole entry, looked up): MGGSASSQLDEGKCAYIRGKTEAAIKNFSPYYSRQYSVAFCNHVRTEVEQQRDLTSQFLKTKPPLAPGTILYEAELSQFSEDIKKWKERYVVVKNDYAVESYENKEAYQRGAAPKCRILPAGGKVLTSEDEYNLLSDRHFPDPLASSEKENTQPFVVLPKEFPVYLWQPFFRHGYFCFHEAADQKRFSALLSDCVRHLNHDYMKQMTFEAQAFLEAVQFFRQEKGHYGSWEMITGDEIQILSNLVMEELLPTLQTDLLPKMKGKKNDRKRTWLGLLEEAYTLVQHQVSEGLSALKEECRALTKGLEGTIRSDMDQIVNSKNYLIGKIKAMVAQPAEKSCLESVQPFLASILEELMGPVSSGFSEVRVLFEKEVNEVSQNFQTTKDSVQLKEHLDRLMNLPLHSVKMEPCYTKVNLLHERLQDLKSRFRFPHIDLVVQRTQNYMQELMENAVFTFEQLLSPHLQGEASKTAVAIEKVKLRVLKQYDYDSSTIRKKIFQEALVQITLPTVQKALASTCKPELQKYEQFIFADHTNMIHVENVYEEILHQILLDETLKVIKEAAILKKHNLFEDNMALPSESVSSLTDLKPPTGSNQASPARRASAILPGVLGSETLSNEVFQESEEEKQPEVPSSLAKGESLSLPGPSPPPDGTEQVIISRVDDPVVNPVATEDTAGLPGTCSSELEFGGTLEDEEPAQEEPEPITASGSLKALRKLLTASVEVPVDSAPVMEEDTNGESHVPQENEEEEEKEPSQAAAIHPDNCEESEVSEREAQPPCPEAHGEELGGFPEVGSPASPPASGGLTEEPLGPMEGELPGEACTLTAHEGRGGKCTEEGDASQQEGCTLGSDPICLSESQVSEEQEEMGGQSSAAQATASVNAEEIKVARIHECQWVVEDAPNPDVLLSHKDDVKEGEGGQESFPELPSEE
Sequence of UniProt Q15021 (Q15021 whole entry, looked up): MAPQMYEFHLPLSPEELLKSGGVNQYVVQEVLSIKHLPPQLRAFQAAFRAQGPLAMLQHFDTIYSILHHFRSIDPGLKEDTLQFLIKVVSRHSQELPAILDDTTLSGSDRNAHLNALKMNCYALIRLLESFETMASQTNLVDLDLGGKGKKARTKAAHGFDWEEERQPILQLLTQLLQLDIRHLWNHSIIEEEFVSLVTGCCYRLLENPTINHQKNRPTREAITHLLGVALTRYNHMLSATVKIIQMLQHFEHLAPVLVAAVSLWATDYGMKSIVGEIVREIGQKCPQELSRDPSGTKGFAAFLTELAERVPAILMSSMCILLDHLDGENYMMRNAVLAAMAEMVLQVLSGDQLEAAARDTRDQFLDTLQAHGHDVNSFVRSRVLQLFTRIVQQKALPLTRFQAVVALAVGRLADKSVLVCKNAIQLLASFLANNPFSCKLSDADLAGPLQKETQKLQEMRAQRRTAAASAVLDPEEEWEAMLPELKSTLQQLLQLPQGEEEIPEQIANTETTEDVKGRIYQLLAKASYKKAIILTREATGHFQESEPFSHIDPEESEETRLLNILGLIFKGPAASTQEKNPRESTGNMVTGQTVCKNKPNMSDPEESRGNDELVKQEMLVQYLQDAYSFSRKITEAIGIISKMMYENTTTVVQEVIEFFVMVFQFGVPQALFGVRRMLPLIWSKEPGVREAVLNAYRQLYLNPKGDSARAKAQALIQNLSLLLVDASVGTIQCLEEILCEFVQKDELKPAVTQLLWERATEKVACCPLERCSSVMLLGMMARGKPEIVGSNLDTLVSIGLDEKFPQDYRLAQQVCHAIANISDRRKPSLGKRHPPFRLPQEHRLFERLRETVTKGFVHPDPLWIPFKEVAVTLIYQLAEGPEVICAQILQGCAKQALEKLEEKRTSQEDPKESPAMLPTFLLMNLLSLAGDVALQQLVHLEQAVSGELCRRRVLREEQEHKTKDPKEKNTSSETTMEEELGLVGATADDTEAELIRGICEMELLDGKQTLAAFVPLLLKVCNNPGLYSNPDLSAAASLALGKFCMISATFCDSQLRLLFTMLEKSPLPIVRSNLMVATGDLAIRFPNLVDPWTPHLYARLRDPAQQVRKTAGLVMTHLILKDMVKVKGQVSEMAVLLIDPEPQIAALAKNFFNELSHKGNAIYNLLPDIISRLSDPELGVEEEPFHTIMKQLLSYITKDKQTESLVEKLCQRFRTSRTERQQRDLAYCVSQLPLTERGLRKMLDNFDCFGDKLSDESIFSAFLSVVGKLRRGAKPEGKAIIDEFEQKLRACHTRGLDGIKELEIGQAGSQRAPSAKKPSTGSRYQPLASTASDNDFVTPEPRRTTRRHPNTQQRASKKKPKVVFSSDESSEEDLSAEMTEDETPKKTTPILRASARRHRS
Sequence of UniProt Q13423 (Q13423 whole entry, looked up): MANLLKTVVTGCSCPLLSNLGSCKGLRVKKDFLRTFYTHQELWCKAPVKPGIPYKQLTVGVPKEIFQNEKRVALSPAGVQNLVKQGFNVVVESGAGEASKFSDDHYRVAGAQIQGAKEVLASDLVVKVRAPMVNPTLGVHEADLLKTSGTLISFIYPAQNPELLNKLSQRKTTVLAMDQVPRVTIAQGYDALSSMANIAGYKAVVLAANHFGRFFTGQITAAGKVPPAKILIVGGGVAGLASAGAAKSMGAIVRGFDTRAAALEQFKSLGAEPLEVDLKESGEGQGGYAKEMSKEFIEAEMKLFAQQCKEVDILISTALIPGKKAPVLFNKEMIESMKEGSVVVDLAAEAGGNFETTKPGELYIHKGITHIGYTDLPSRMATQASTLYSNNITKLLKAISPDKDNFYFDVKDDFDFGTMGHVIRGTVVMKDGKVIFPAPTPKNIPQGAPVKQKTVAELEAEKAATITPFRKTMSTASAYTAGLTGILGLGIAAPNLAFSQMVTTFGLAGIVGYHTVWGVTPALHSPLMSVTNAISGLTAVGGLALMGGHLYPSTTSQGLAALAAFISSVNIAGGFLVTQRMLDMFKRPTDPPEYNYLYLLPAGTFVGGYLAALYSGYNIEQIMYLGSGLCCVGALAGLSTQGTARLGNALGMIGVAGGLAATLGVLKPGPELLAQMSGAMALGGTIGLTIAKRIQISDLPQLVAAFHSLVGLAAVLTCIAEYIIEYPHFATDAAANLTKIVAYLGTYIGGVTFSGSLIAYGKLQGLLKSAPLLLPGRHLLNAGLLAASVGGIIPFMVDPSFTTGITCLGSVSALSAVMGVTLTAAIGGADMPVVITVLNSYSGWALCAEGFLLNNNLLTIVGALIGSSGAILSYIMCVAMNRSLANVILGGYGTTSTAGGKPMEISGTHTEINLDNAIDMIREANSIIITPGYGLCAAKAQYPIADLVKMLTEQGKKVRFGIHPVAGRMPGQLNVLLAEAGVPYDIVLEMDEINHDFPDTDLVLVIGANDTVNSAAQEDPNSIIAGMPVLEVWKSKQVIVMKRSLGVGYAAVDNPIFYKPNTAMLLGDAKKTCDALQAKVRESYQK
Sequence of UniProt Q9BPX3 (Q9BPX3 whole entry, looked up): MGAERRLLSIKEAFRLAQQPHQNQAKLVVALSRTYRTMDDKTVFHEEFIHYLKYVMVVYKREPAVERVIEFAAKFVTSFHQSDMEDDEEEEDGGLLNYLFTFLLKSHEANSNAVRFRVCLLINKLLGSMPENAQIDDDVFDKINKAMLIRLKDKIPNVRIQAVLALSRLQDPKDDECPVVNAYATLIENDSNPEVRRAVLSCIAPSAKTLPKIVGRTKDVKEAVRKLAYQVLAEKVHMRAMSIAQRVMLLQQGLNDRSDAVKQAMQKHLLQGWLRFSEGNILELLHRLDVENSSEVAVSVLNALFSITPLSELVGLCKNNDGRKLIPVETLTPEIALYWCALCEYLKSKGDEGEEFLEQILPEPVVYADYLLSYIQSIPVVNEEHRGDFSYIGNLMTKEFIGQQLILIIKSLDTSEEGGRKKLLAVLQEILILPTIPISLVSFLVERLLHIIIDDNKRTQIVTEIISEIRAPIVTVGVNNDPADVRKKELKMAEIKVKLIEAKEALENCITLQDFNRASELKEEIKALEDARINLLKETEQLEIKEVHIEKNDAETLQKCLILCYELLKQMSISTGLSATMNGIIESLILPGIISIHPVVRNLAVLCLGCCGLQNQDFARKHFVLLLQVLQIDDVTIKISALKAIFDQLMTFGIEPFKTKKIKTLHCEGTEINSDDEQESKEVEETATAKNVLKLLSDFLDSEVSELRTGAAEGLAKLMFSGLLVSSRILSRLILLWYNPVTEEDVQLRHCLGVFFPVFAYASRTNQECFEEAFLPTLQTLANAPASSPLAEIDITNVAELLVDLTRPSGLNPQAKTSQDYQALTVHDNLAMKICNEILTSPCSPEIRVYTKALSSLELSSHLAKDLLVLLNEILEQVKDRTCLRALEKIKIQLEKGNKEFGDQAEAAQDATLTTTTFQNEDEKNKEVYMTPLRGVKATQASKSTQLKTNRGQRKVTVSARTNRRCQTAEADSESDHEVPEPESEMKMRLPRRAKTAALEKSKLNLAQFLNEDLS
Sequence of UniProt P53370 (P53370 whole entry, looked up): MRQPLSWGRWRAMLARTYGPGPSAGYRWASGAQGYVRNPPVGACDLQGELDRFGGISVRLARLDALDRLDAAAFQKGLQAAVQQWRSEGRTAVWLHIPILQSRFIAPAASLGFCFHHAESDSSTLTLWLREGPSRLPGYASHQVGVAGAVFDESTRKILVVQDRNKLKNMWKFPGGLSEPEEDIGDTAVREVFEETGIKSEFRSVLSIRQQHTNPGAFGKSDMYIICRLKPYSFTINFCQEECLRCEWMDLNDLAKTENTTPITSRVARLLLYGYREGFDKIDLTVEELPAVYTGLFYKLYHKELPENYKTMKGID

log2 fold change, inactive:
MRPS9 (UniProt P82933) 0.087
NCAPG (UniProt Q9BPX3) 0
MRPS27 isoform 2 (UniProt Q92552) -0.029
NNT (UniProt Q13423) -0.042
MT-ATP6 (UniProt P00846) 0.029
MRPS33 (UniProt Q9Y291) 0.086
NOB1 (UniProt Q9ULX3) -0.013
NCOR1 (UniProt O75376) 0.067
NUMB (UniProt P49757) -0.008
MYH10 isoform 3 (UniProt P35580) -0.073
NACC1 (UniProt Q96RE7) -0.019
MNAT1 (UniProt P51948) -0.065
NOL11 (UniProt Q9H8H0) -0.05
OTUD6B (UniProt Q8N6M0) -0.028
NRDC isoform 2 (UniProt O43847) -0.005
NDUFB1 (UniProt O75438) 0.017
MND1 (UniProt Q9BWT6) 0.047
NFYC (UniProt Q13952) 0.033
NME7 (UniProt Q9Y5B8) -0.022
MKRN2 (UniProt Q9H000) -0.038
NUP160 (UniProt Q12769) 0.03
MMS19 isoform 8 (UniProt Q96T76) 0.033
MRPS17 (UniProt Q9Y2R5) 0.118
OTUD4 (UniProt Q01804) 0.105
NSMCE2 (UniProt Q96MF7) -0.052
MUL1 (UniProt Q969V5) -0.005
ORC5 (UniProt O43913) 0.012
NCAPD2 (UniProt Q15021) 0.031
NCAPH (UniProt Q15003) 0.012
MLST8 (UniProt Q9BVC4) -0.06
NPC1L1 (UniProt Q9UHC9) -0.007
NAPG (UniProt Q99747) 0.037
NUDT6 (UniProt P53370) 0.127
NIBAN1 (UniProt Q9BZQ8) 0.055
